# Rows were chosen to be rich in hits. Some 0.41% of all compounds tested hit in one or more screens of this group.
# GAA glycogen mod – qHTS Assay for Inhibitors and Activators of Human alpha-Glucosidase Cleavage of Glycogen | Lysosomal alpha-glucosidase (Homo sapiens), P10253 | Potency, µM (top dose mostly 76.4 µM), most hits filed as inhibitors | recombinant GAA, glycogen substrate, Amplex Red glucose oxidase fluorescence | 300,000 tested, 0.38% active;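 note: the screen sought inhibitors and activators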
#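 Recombinant human enzyme (4 nM); glycogen substrate; 37 C, 40 min, pH 5.0. Readout: coupled glucose oxidase/Amplex Red fluorescence.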
# GAA spleen mod – qHTS Assay for Inhibitors and Activators of Human alpha-Glucosidase From Spleen Homogenate; Lysosomal alpha-glucosidase (Homo sapiens), P10253; human spleen homogenate, 4-MU-alpha-glucoside fluorescence; Potency, µM (top dose mostly 79.9 µM), usual class: inhibitors; 240,000 tested, 0.006% active
#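 AC50 values come from Hill-equation fits of concentration-response data, normalized to no-enzyme and full-activity controls. Enzyme source: 1 ug human spleen homogenate; 1 mM fluorogenic 4-MU glucoside, pH 5.0 citrate buffer, 37 C, 40 min.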
# N370S GC mod – qHTS Assay for Inhibitors and Activators of N370S glucocerebrosidase as a Potential Chaperone Treatment of Gaucher Disease | Lysosomal acid glucosylceramidase (Homo sapiens), P04062 | N370S GC spleen homogenate, 4MU-glucoside fluorescence | Potency, µM (highest dose often 59.4 µM), actives largely listed as inhibitors | 330,000 tested, 0.092% active
# GLA spleen mod – qHTS Assay for Inhibitors and Activators of Human alpha-Galactosidase From Spleen Homogenate | Alpha-galactosidase A (Homo sapiens), P06280 | human spleen homogenate, 4MU-alpha-Gal fluorescence, 40 min | Potency, µM (highest dose often 80 µM), most hits filed as inhibitors | 240,000 tested, 0.008% active
# Target sequence (P06280 32-429 limits assumed): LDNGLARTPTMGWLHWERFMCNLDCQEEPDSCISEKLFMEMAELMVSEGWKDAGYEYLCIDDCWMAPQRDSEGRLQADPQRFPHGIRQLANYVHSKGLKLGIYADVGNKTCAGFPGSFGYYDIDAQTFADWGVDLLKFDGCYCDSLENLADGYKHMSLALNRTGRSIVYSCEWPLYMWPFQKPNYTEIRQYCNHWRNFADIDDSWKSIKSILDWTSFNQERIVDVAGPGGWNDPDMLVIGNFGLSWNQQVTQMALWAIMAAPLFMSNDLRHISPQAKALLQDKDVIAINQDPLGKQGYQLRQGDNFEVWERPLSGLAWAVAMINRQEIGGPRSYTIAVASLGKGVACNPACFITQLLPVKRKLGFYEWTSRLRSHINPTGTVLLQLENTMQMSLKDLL
#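 Human spleen homogenate (1 ug) was the enzyme source, with 4-methylumbelliferyl-alpha-D-galactopyranoside (1 mM final) in pH 5.0 citrate buffer with 0.01% Tween-20. Compounds were titrated; after 40 min at 37C, NaOH/glycine stop, 4-MU fluorescence read; AC50 from Hill fits.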
# GLA inh pH 4.5 – qHTS Assay for Inhibitors of Human alpha-Galactosidase at pH 4.5; Alpha-galactosidase A (Homo sapiens), P06280; purified enzyme, 4-MU-alpha-Gal fluorescence, pH 4.5; activity change, negative = inhibition, % at 105 µM; 230,000 tested, under 10 active; AID 1467, 2008
# GAA inh – qHTS Assay for Inhibitors of Human alpha-Glucosidase as a Potential Chaperone Treatment of Pompe Disease; 200,000 tested, 0.005% active; Potency, µM (doses to about 76.9 µM), actives largely listed as inhibitors; purified human GAA, 4-MU-alpha-glucoside fluorescence; AID 1466, 2008; Lysosomal alpha-glucosidase (Homo sapiens), P10253
#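 Human enzyme at 4 nM with 400 uM 4-methylumbelliferyl-alpha-D-pyranoside, citrate/phosphate buffer pH 5.0, 0.005% Tween-20, 20 min at room temperature. Compounds up to 77 uM. 4-MU fluorescence (Ex 365/Em 440) read after NaOH/glycine stop; AC50 from Hill fit.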
# Numbers stand for hits; 0 = inactive; ? = inconclusive; - = not tested or not shown; ! = repeats disagree; [ ] = remark or other dose. Calls come from the whole dose curve; as a rule, active = well fitted curve in the direction sought with a large enough effect; inconclusive = small, poorly fitted or top-dose-only effect, or another doubt; inactive = no such curve, though single readings can be large; an effect the other way counts as inactive or inconclusive.
SMILES,GAA glycogen mod,GAA spleen mod,N370S GC mod,GLA spleen mod,GLA inh pH 4.5,GAA inh
CC(=O)c1ccc(N2CCN(C(=O)CCC(=O)c3cccs3)CC2)cc1,0,0,0,0,0,0
COc1ccc(S(=O)(=O)Nc2cc(S(=O)(=O)c3ccccc3)c(O)cc2C)cc1,0,-,0,-,-,-
O=C(NNC(=O)c1ccccc1F)C1=NN(c2ccccc2)C(=O)CC1,50.1µM,-,0,-,-,-
Cc1ccc(Nc2c(N)c(=O)oc3ccccc23)cc1,20µM,0,0,0,0,0
COc1ccc(CNC(=O)CN(c2ccc(C)cc2)S(=O)(=O)c2c(C)n[nH]c2C)cc1,0,-,-,-,-,-
O=C(COc1ccc(Br)cc1)Nc1ccc(C(=O)OC2CCCCC2)cc1,0,-,-,-,-,-
Cc1ccc(S(=O)(=O)NNc2nc3ccccc3nc2C(F)(F)F)cc1,28µM,0,0,0,0,0
CCCC1=Nc2cc(C(=O)NCc3ccccc3)ccc2Sc2ccccc21,0,-,-,-,-,-
COC(=O)C1CSc2[nH]c(=O)sc2C1c1ccc(OC)c(OC)c1 (configuration not stated),18µM,0,0,0,0,0
CCCc1cc(=O)oc2cc(OCC(=O)NC(Cc3c[nH]c4ccc(O)cc34)C(=O)O)c(Cl)cc12 (configuration not stated),7.9µM,-,0,-,-,-
CN(C)/N=C/c1c(O)ccc2ccccc12,14.1µM,0,0,0,0,0
COc1ccc(NCc2ccc([N+](=O)[O-])s2)cc1,?,0,0,0,0,0
Cc1c(N=Cc2ccccn2)c(=O)n(-c2ccccc2)n1C,12.6µM,0,0,0,0,0
CC(Nc1nc(-c2ccccc2)nc2ccccc12)c1ccccc1 (configuration not stated),0,0,5µM,0,0,0
CCOc1ccc(N(CC(=O)NCc2ccc(C)cc2)S(=O)(=O)c2c(C)[nH]c(=O)[nH]c2=O)cc1,0,-,?,-,-,-
Cc1coc2c(C)c3oc(=O)c(CCC(=O)N4CCCCC4)c(C)c3cc12,0,-,-,-,-,-
O=C(CCc1ccc(O)cc1)c1c(O)cc(O)cc1O,31µM,0,18µM!,0,0,-
Oc1cccc(Nc2nc(-c3ccccc3)nc3ccccc23)c1,0,-,2.8µM,-,-,-
O=c1[nH][nH]cc1C=Nc1ccccc1O,?,0,0,0,0,0
COc1cccc(C2=NN(S(C)(=O)=O)C(c3cn(-c4ccccc4)nc3-c3cccs3)C2)c1 (configuration not stated),0,-,-,-,-,-
COc1ccc(N2CCN(CC(=O)NC(=O)NCc3ccco3)CC2)cc1,0,0,0,0,0,0
CCC(C)(C)n1nnnc1C(c1ccc2ncccc2c1)N1CCN(c2nc3ccccc3s2)CC1 (configuration not stated),0,0,0,0,0,?
C=CCc1c(C)nc(-c2ccccc2)nc1N/N=C(\C)c1ccccc1,?,0,10µM,0,0,0
CCOC(=O)N1CCc2c(sc3c2c(=O)n(Cc2ccccc2)c(=O)n3Cc2ccccc2Cl)C1,0,-,-,-,-,-
CCOc1ccccc1NC(=O)CC1SC(=N)N(c2ccccc2)C1=O (configuration not stated),0,0,0,0,0,0
SMILES,GAA glycogen mod,GAA spleen mod,N370S GC mod,GLA spleen mod,GLA inh pH 4.5,GAA inh
CCc1c(CN2CCN(c3cccc(C)c3C)CC2)csc1C,0,-,-,-,-,-
CC1CCC/C(=N/Nc2ccc([N+](=O)[O-])cc2[N+](=O)[O-])C1 (configuration not stated),15.7µM,0,0,0,0,0
C1CCc2nnc(-c3nnc4n3CCCCC4)n2CC1,0,0,0,0,0,0
Nc1nc(-c2ccccc2)c(-c2ccccc2)s1,0,0,0,0,0,0
c1ccc2[nH]c(NCCCc3cnc[nH]3)nc2c1,-,0,?,0,-,-
O=C(NNc1c2ccccc2nc2ccccc12)c1ccc(O)cc1,11µM,0,0,0,0,0
Cc1ccc(C)c(NC(=O)C2CCCN(S(=O)(=O)c3ccc4[nH]c(=O)ccc4c3)C2)c1 (configuration not stated),31.6µM,-,0,-,-,-
Cc1ccc(OCC(=O)Nc2ccc(OCc3cc(=O)n4ccsc4n3)cc2)cc1,0,-,-,-,-,-
CCOC(=O)c1ccc(Nc2nc(C)cc(C)n2)cc1,0,-,0,-,-,-
C=CCn1c2ccccc2c2nnc(SCC(=O)NC(C(=O)OC)C(C)C)nc21 (configuration not stated),0,0,0,39.8µM,0,0
COc1ccc2c(c1)O[C@@H](c1cccc(C(F)(F)F)c1)[C@H](OC(=O)NS(=O)(=O)c1ccc(C)cc1)C2=O,-,0,0,0,0,-
Cc1ccc(S(=O)(=O)NNc2ccccc2)cc1,?,0,-,0,0,0
COCCCNC(=S)Nc1ccc(C)cc1,0,0,0,0,0,-
Nc1[nH]ncc1C(=O)Nc1cccc(C(F)(F)F)c1,11.1µM,0,0,0,0,?
Cc1ccc(CNC(=O)[C@]2(C(F)(F)F)C[C@H](CCc3ccccc3)CCCO2)o1,-,0,0,0,-,-
O=C(C1=C[C@@H](c2ccc(Br)cc2)C[C@@H](OCc2ccc(CO)cc2)O1)N1CCN(Cc2ccccc2)CC1,0,0,14.1µM,0,0,-
Cc1ccc(Nc2c(-c3ccc(N4CCOCC4)cc3)nc3c(C)cccn23)cc1,15.8µM,-,-,-,-,-
CCc1ccc(NC(=O)N(CCN2CCOCC2)Cc2ccc3c(c2)CCCN3CC)cc1,11µM,0,0,0,0,0
COc1cc(CCN2C(=O)N[C@@H](c3ccccc3)C(C(C)=O)=C2C)cc(OC)c1OC,-,0,0,0,0,-
CC(=O)N1CCN(c2ccc(NC(=O)C(c3ccccc3)c3ccccc3)cc2)CC1,0,-,12.6µM,-,-,-
CCOc1ccc(N(CC(=O)Nc2cccc(C)c2C)S(=O)(=O)c2c(C)[nH]c(=O)[nH]c2=O)cc1,0,0,11µM,0,0,-
Cc1c(Cl)cccc1N1C(=O)CC(N(O)c2ccccc2)C1=O (configuration not stated),20µM,0,0,0,0,0

# Assay outcomes from PubChem.
